Source: PubChem BioAssay (NCATS)
Records with an inconclusive call do not appear. Calls follow the shape of the dose curve; as a rule, active = well fitted curve in either direction with a large enough effect (not every such curve was filed as active); inconclusive = small, poorly fitted or top-dose-only effect, or another doubt; inactive = flat fitted curve, though single readings scatter.

Experiment: AP1 Signaling Pathway (AID 357)
Details: ME-180 AP-1-bla reporter, EGF-induced, beta-lactamase ratio, 5 h; at 17.2 µM (top of the series) unless noted
How it was run: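 Titration-series screen for positive or negative modulators of EC50 EGF-induced signaling in ME-180 cells carrying an AP-1-driven beta-lactamase reporter. After 5 hours at 37 degrees Celsius, CCF4 460nm/530nm emission ratio gave %Activity; AC50 values derived.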
% is scaled to controls: 0 for no effect and ±100 for the full control effect.

Activity change, negative = inhibition, inactive:
CCCc1cc(NCCN2CCOCC2)n2c(nc3ccccc32)c1C#N -11.4%, COc1cc(C2CC(C(F)(F)F)n3ncc(C(=O)O)c3N2)cc(OC)c1OC (stereo not drawn) 6.2%, CCOC(=O)Cc1nnc(Nc2cccc(O)c2)c2ccccc12 -12.7%, CN(C)c1nc2sc3c(c2c(=O)n1C)CC(C)(C)OC3 -6.89%, Cc1cc(=O)oc(C)c1C(=O)N1CCN(Cc2ccc3c(c2)OCO3)CC1 6.44%

Experiment: NFAT Signaling Pathway (AID 444);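 also: carbachol stimulus at about its EC50 of 1 µM final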
Details: Jurkat NFAT-bla M1, carbachol, beta-lactamase ratio, 5 h; at 17.2 µM (top of the series) unless noted
How it was run: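 Read-out: CCF4 FRET ratio (460 nm/530 nm) after 1 h RT dye loading, used for %activity and AC50 from titration series. Cells: Jurkat NFAT-β-lactamase/M1 line, treated with compound plus 1 uM carbachol for 5 h, 37 °C.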

Activity change, negative = inhibition, inactive:
CS(=O)(=O)c1ccc2nc(NC(NC(=O)c3ccco3)(C(F)(F)F)C(F)(F)F)sc2c1 21.2%, N#C/C(C(=O)NCc1ccccc1)=C1\SC(CCO)C(=O)N1c1ccccc1 (stereo not drawn) 10.3%, Cn1c[n+](C)cc1/C=N/O 4.23%, CC(C)c1[nH]c(=O)c(C#N)c2c1CSC(C)(C)C2 -5.85%, Cc1cc(C)c(C#N)c(SCC(=O)NC2CC2)n1 -3.32%, COC(=O)CC1SC(=O)NC1=O (stereo not drawn) 5.58%, Cc1cc(=O)oc(C)c1C(=O)NC1CC(C)(C)NC(C)(C)C1 -3.93%, COC(=O)CSc1nnc(C)c(=O)[nH]1 3.42%, O=c1[nH]cnc2cc(-c3ccccc3)sc12 3.27%, CCOC(=O)c1c(C)n(C)c2ccc(OC)c(NC(=O)CN3CCCCC3)c12 -1.27%, CCN(CC)CCN1C(=O)C(=O)/C(=C(/O)c2c(C)[nH]c(C(=O)OC)c2C)C1c1ccco1 (stereo not drawn) -2.14%, COc1cccc(C2C(C(=O)c3cc4ccccc4o3)=C(O)C(=O)N2CCN(C)C)c1OC (stereo not drawn) 1.15%, CCNC(=O)N(C)c1nncnc1C(=O)NC 2.38%, O=C(NCCO)C1(c2ccccc2)CCCC1 -7.5%, O=C1C=C(O)CC(c2ccc(Cl)c(Cl)c2)C1 (stereo not drawn) -10.9%, CCN(CC)S(=O)(=O)c1cccc2c(N(C)C)cccc12 -17.2%, CCCCc1nc(N2CCOCC2)c(C#N)c2c1CCCC2 -27.2%, Cc1ccc(C2/C(=C(/O)c3cnn(-c4ccccc4)c3C)C(=O)C(=O)N2CCN2CCOCC2)o1 (stereo not drawn) 16.8%, Cc1ccc(C2CC(c3cccs3)n3nc(N)nc3N2)cc1 (stereo not drawn) 6.31%, Cc1nc(SCC(N)=O)[nH]c(=O)c1Cc1ccc(OC(C)C)cc1 1.93%, NC(=O)c1cc(-c2ccccc2)nc(Oc2ccccc2)n1 -25.9%, COc1ccccc1C(=O)Nc1cc(Cl)ccc1O -2.92%, CN=C1c2c(-c3ccccc3)c3cc(OC)ccc3n2CCN1C -8.39%, CCCCOC(=O)c1[nH]c(C)c(C(=O)OC)c1C 8.05%, CCCC(=O)Nn1cnc2c(c1=O)C1(CCCC1)Cc1ccccc1-2 -0.237%, OC(CCCN1CCC(O)(c2ccc(Cl)cc2)CC1)c1ccc(F)cc1 (stereo not drawn) -27.5%, CCCc1nc2n[nH]c(N)c2c2c1CCCC2 -0.387%, CC1(C)CC(N(Cc2ccco2)C(=O)Cc2ccccc2)CCO1 (stereo not drawn) -3.12%, Cc1oc2nc(SCCCC(=O)NCCCO)nc(N)c2c1C 15.2%, Cc1ccc(-n2nc3cc(Cl)c(NC(=O)c4ccco4)cc3n2)cc1 -3.83%, CCCC1Cc2c(sc3nc(SC)nc(N)c23)CO1 (stereo not drawn) -10.7%, COC(=O)C(NC(=O)c1ccccc1)(Nc1nc(C)cs1)C(F)(F)F (stereo not drawn) 6.46%, Cc1cc(N2CCN(C3CCCC3)CC2)n2c(nc3ccccc32)c1C#N 19.5%, COC(=O)c1ccc(=O)n(Cc2ccco2)c1 -1.77%, CCCc1cc(NCCN2CCOCC2)n2c(nc3ccccc32)c1C#N 9.42%, COc1cc(C2CC(C(F)(F)F)n3ncc(C(=O)O)c3N2)cc(OC)c1OC (stereo not drawn) -3.76%, CCOC(=O)Cc1nnc(Nc2cccc(O)c2)c2ccccc12 -6.58%, CN(C)c1nc2sc3c(c2c(=O)n1C)CC(C)(C)OC3 -2.36%, Cc1cc(=O)oc(C)c1C(=O)N1CCN(Cc2ccc3c(c2)OCO3)CC1 17.1%

Experiment: Stat Signaling Pathway (AID 446);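 also: ME-180 cervical cancer cells given 40 pM IL-6 alongside compound; SIE-controlled beta-lactamase reporter measured as 460/530 nm FRET emission ratio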
Details: ME-180 (cervical carcinoma) SIE beta-lactamase reporter, IL-6 stimulated, 5 h; at 17.2 µM (top of the series) unless noted
How it was run: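 Normalization used AC90 stimulation (300 pM IL-6) and AC90 inhibition (125 nM pan-JAK inhibitor at 40 pM IL-6). The underlying signal is SIE-driven beta-lactamase in ME-180 cells after 5 h IL-6 exposure with compound.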

activity, negative = inhibition, inactive:
CS(=O)(=O)c1ccc2nc(NC(NC(=O)c3ccco3)(C(F)(F)F)C(F)(F)F)sc2c1 -18.9%, N#C/C(C(=O)NCc1ccccc1)=C1\SC(CCO)C(=O)N1c1ccccc1 (stereo not drawn) -2.91%, Cn1c[n+](C)cc1/C=N/O -2.71%, CC(C)c1[nH]c(=O)c(C#N)c2c1CSC(C)(C)C2 4.25%, Cc1cc(C)c(C#N)c(SCC(=O)NC2CC2)n1 8.05%, COC(=O)CC1SC(=O)NC1=O (stereo not drawn) 7.23%, Cc1cc(=O)oc(C)c1C(=O)NC1CC(C)(C)NC(C)(C)C1 0.837%, COC(=O)CSc1nnc(C)c(=O)[nH]1 5.67%, O=c1[nH]cnc2cc(-c3ccccc3)sc12 9.54%, CCOC(=O)c1c(C)n(C)c2ccc(OC)c(NC(=O)CN3CCCCC3)c12 -0.178%, CCN(CC)CCN1C(=O)C(=O)/C(=C(/O)c2c(C)[nH]c(C(=O)OC)c2C)C1c1ccco1 (stereo not drawn) -0.9%, COc1cccc(C2C(C(=O)c3cc4ccccc4o3)=C(O)C(=O)N2CCN(C)C)c1OC (stereo not drawn) -6.68%, CCNC(=O)N(C)c1nncnc1C(=O)NC -6.45%, O=C(NCCO)C1(c2ccccc2)CCCC1 2.26%, O=C1C=C(O)CC(c2ccc(Cl)c(Cl)c2)C1 (stereo not drawn) -4.42%, CCN(CC)S(=O)(=O)c1cccc2c(N(C)C)cccc12 19%, CCCCc1nc(N2CCOCC2)c(C#N)c2c1CCCC2 -8.28%, Cc1ccc(C2/C(=C(/O)c3cnn(-c4ccccc4)c3C)C(=O)C(=O)N2CCN2CCOCC2)o1 (stereo not drawn) -14.9%, Cc1ccc(C2CC(c3cccs3)n3nc(N)nc3N2)cc1 (stereo not drawn) 3.76%, Cc1nc(SCC(N)=O)[nH]c(=O)c1Cc1ccc(OC(C)C)cc1 8.12%, NC(=O)c1cc(-c2ccccc2)nc(Oc2ccccc2)n1 -5.87%, COc1ccccc1C(=O)Nc1cc(Cl)ccc1O -4.42%, CN=C1c2c(-c3ccccc3)c3cc(OC)ccc3n2CCN1C -1.77%, CCCCOC(=O)c1[nH]c(C)c(C(=O)OC)c1C -9.04%, CCCC(=O)Nn1cnc2c(c1=O)C1(CCCC1)Cc1ccccc1-2 -0.176%, OC(CCCN1CCC(O)(c2ccc(Cl)cc2)CC1)c1ccc(F)cc1 (stereo not drawn) 4.61%, CCCc1nc2n[nH]c(N)c2c2c1CCCC2 12.6%, CC1(C)CC(N(Cc2ccco2)C(=O)Cc2ccccc2)CCO1 (stereo not drawn) 9.62%, Cc1oc2nc(SCCCC(=O)NCCCO)nc(N)c2c1C 4.84%, Cc1ccc(-n2nc3cc(Cl)c(NC(=O)c4ccco4)cc3n2)cc1 -1.11%, CCCC1Cc2c(sc3nc(SC)nc(N)c23)CO1 (stereo not drawn) -1.16%, COC(=O)C(NC(=O)c1ccccc1)(Nc1nc(C)cs1)C(F)(F)F (stereo not drawn) -6.57%, Cc1cc(N2CCN(C3CCCC3)CC2)n2c(nc3ccccc32)c1C#N 28.2%, COC(=O)c1ccc(=O)n(Cc2ccco2)c1 -2.94%, CCCc1cc(NCCN2CCOCC2)n2c(nc3ccccc32)c1C#N -2.52%, COc1cc(C2CC(C(F)(F)F)n3ncc(C(=O)O)c3N2)cc(OC)c1OC (stereo not drawn) 7.46%, CCOC(=O)Cc1nnc(Nc2cccc(O)c2)c2ccccc12 -17.1%, CN(C)c1nc2sc3c(c2c(=O)n1C)CC(C)(C)OC3 10.9%, Cc1cc(=O)oc(C)c1C(=O)N1CCN(Cc2ccc3c(c2)OCO3)CC1 5.97%
